A selection: hits, their analogues and other compounds. The true share with any hit is near 7.5%.
SMN2 splice enh: increases expression of the SMN2 splice variant. HEK293 SMN2-luciferase splicing reporter, luminescence, 30-36 h. 2.8% of 210,000 active. Potency, µM (top dose mostly 46.1 µM), for inactives: at the top dose activity change, positive = activation, most hits filed as activators; further: % of control where 0% means no effect; nearly all actives have a fitted effect of over 55% in size
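qHTS luciferase splicing reporter: luminescence rises when SMN2 exon 7 is included in transfected HEK293 cells. Compound exposure lasted 30-36 h at 37C, with 4.5 mM final sodium butyrate as control, followed by a ONE-Glo read.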
FLuc counter: inhibits or activates purified firefly luciferase, miR-21 counter-screen | P08659 | purified FLuc, Km substrates, luminescence inhibition | Potency, µM (highest dose often 57.5 µM), without a hit: at the top dose activity change, negative = inhibition, usual class: inhibitors | 6.9% of 360,000 active | AID 588342;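 further: plate controls were vehicle for no effect and reference inhibitor for full effect; nearly all actives have a fitted effect of over 55% in size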
Target sequence (P08659 whole entry, looked up): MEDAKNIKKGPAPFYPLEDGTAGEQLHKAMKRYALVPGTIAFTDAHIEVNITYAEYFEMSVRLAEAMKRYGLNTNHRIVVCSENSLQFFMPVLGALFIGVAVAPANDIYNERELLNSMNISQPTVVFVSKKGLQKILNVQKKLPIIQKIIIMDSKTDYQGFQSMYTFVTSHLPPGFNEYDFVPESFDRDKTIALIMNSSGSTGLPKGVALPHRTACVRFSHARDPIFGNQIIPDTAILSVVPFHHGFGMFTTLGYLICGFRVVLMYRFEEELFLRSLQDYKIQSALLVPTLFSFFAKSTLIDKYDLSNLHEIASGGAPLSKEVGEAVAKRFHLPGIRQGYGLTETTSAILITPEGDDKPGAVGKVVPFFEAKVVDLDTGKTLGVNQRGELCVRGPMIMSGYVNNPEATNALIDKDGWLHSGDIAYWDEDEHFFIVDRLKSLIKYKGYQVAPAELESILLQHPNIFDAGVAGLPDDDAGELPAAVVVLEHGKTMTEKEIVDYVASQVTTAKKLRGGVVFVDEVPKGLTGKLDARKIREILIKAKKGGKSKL
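Purified P. pyralis luciferase (10nM final) with 10uM D-luciferin and 10uM ATP (Km levels) in 50mM Tris acetate pH 7.5, 10mM Mg acetate, 0.01% Tween-20, 0.05% BSA; qHTS 6-point titration, ~60 µM downward; luminescence read.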
NPC1 promoter act: activators of NPC1 promoter | Potency, µM (top dose mostly 9.22 µM), for inactives: at the highest dose activation, usual class: activators | Huh7 NPC1 promoter luciferase reporter, 24 h | 2.4% of 320,000 active; further: % of control where 0% means no effect; nearly all actives have a fitted effect of over 60% in size
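Stable NPC1-promoter luciferase Huh7 line; cpd (DMSO) 24 h, 37 °C, 5% CO2; Amplite luciferase reagent 10 min RT; luminescence readout. qHTS format.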
Rab9 promoter act: activators of Rab9 promoter; Huh7 Rab9 promoter-luciferase reporter, luminescence, 24 h; Potency, µM (titrated, usually from 9.22 µM), for inactives: at the highest dose activation, negative = inhibition, most hits filed as activators; 2.8% of 320,000 active; further: % of control where 0% means no effect; nearly all actives have a fitted effect of over 60% in size
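Luciferase signal after 10 min detection reagent at ambient indicates Rab9 promoter upregulation; stably transfected Huh7 cells were treated 24 h with compound in DMSO at 37 °C, 5% CO2.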
Luc counter: counter-screen: inhibitors of Kinase-Glo firefly luciferase; 0.28% of 200,000 active; Potency, µM (highest dose often 38.3 µM), inactives show at the top dose activity change, negative = inhibition, actives largely listed as inhibitors; Q27757; Kinase-Glo luciferase, ATP luminescence, 8 min; further: on the % scale 0 is the no-effect control and ±100 the full control effect; nearly all actives have a fitted effect of over 60% in size
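Compounds were added to a substrate mix at pH 7.2 (50 mM imidazole, 10 uM ATP, within the enzyme's linear range), followed by Kinase-Glo detection reagent; luminescence was measured after 8 minutes at ambient temperature.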
ELG1 genotoxic: induces genotoxicity in HEK293T cells with luciferase-tagged ELG1; HEK293T ELG1-luciferase reporter, luminescence, 16 h; Potency, µM (titrated, usually from 46 µM), inactives show top-dose activity change, positive = activation, most hits filed as activators; 1.3% of 330,000 active; AID 504466; further: % of control where 0% means no effect; nearly all actives have a fitted effect of over 60% in size
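Luminescence read-out: rising ELG1-luciferase signal, reflecting elevated ELG1 protein under genetic stress, flags genotoxic compounds. Cells were treated for 16 hr at 37 °C before ONE-Glo detection.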
* hit, by the source's call; ? = inconclusive; . = not tested or not shown; [ ] = another dose, or the depositor's remark. The call rests on the fitted dose curve; in most records, active means well fitted curve in the direction sought with a large enough effect; inconclusive means small, poorly fitted or top-dose-only effect, or another doubt; inactive means no such curve, though single readings can be large; an effect the other way counts as inactive or inconclusive. Potency means the concentration at half of the fitted maximal effect.

SMILES	SMN2 splice enh	FLuc counter	NPC1 promoter act	Rab9 promoter act	Luc counter	ELG1 genotoxic
CC(/C=N/Nc1nc2ccccc2[nH]1)=C\c1ccccc1	2.51µM*	0.675µM*	0.501µM*	0.398µM*	0.3%	0.82µM*
CCc1ccc(NC(=O)c2cc(-c3ccc4c(c3)OCO4)on2)cc1	.	-3.5%	-4.8%	-4.0%	.	3.2%
COc1cccc(/C=C2\Oc3cc(OCC(=O)N4CCCCC4)ccc3C2=O)c1OC	.	9.53µM*	-4.9%	-7.4%	.	1.6%
Cc1nc(NC(=O)/C=C/c2ccc(Cl)cc2Cl)sc1C(=O)N(C)C	15.0%	?	-3.1%	-4.4%	3.2%	5.5%
O=C(NCc1ccco1)/C(=C/c1cccc(C(F)(F)F)c1)c1nc2ccccc2[nH]1	-80.8%	3.8%	-3.2%	-6.9%	1.8%	-3.4%
CCOc1ccc(OCc2ccc(C(=O)N3CCOCC3)cc2)cc1	-10.3%	?	29.0%	29.8%	-1.8%	4.7%
Cc1ccc(OCc2nc(-c3ccccc3)no2)cc1	.	7.57µM*	?	3.98µM*	.	?
S=c1[nH]nc(-c2cc3c(s2)-c2ccccc2CC3)o1	14.1µM*	16.9µM*	25.5%	?	5.1%	?
CCOC(=O)c1ccccc1NC(=O)c1cc2ccccc2o1	.	?	-1.8%	?	.	-15.3%
C/C(CC(=O)Nc1cccnc1)=N\NC(=O)C(=O)Nc1cccc(C)c1	14.8%	?	9.1%	2.5%	10.0%	5.3%
CCNc1ccc(P(=O)(c2ccccc2)c2ccccc2)cc1	5.0%	-2.0%	-1.6%	-3.0%	-0.2%	0.7%
Cn1cccc1C(=O)C(=O)Nc1ccc(F)c(F)c1	11.2µM*	10.7µM*	2µM*	1.26µM*	-25.1%	?
COc1ccc(-n2c(=O)c3ccccc3n(Cc3cccc(C)c3)c2=O)cc1	7.4%	-2.4%	.	.	.	.
O=C(O)c1cccc(N/N=C/c2cc(Br)cc(Br)c2O)c1	3.7%[1.84 µM]	23.9µM*	?	2.82µM*	-2.5%	?
O=C(COC(=O)CNC(=O)c1ccc(Cl)c([N+](=O)[O-])c1)NC(=O)CN1CCCC1=O	.	-19.2%	0.5%	-5.5%	.	-5.8%
Cc1ccc(-n2cc(CN3CCC(O)(c4ccccn4)CC3)c(-c3ccc(F)cc3)n2)cc1	.	16.9µM*	-3.6%	-20.5%	-1.7%	-5.7%
CCOc1cc(/C=N/O)cc(Br)c1OCC	-39.7%	0.8%	-5.6%	0.8%	1.0%	-1.0%
CCCCn1c(N)c(N(CCOC)C(=O)CSc2n[nH]c(-c3ccc(OC)cc3)n2)c(=O)[nH]c1=O	.	23.9µM*	-6.5%	13.5%	.	3.4%
CC(=O)C(/C=N/c1cc(-c2ccc(C)cc2)nn1-c1ccccc1)=C(\C)O	?	?	3.98µM*	3.98µM*	-12.9%	?
Cc1ccccc1NC(=O)c1cnn(-c2ccccc2)c1C	.	13.5µM*	?	?	.	3.7%
CCOc1ccccc1N(CC(=O)NC1CCCCC1)S(=O)(=O)c1ccccc1	.	-0.6%	-1.6%	-1.1%	.	-6.4%
O=C(CCNC(=O)C1CCN(S(=O)(=O)c2ccc(F)cc2)CC1)NCc1ccccc1Cl	.	1.9%	-9.3%	-2.1%	.	-1.0%
Cc1nc(-c2cccc(NC(=O)c3cccc(S(=O)(=O)N4CCCC4)c3)c2)cs1	.	?	1.8%	-3.0%	.	-10.0%
Cc1ccnc(NC(=O)C2CC(=O)N(c3ccc4c(c3)OCCO4)C2)c1 (stereo not drawn)	.	4.78µM*	8.5%	19.8%	.	0.517µM*
CCc1ccc(NC(=O)CSc2nc3n[nH]c(C)c3c(=N)n2-c2ccc(C)cc2)cc1	.	0.6%	.	.	.	.
N#Cc1c(/N=C/N2CCOCC2)sc2c1CCCCC2	11.2µM*	5.36µM*	3.98µM*	2.51µM*	4.6%	5.8µM*
C/C(=N\NC(=O)C1=NNC(=O)C1C)c1cccs1 (stereo not drawn)	?	?	?	3.98µM*	10µM*	?
CCCCC(=O)N1CCc2cc(OC)c(OC)cc2C1COc1ccc(OC)cc1 (stereo not drawn)	.	2.1%	.	.	.	.
O=C(Nc1ccccc1)Nc1ccc2ocnc2c1	?	10.7µM*	?	1.26µM*	11.2µM*	13.4%
CNc1cncc(C(=O)O)c1	21.9%	-2.0%	-3.3%	-2.6%	-0.7%	1.3%
